High-throughput results: PubChem BioAssay, National Center for Advancing Translational Sciences (NCATS)
The list is not random: actives were taken first. Their share in the collection is about 7.3%.
FLuc modulator = counter-screen for miR-21 project: firefly luciferase inhibitors or activators. P08659. purified FLuc, Km substrates, luminescence inhibition. Potency, µM (highest dose often 57.5 µM), for inactives: at the highest dose activity change, negative = inhibition, hits mostly inhibitors. hit rate 6.9% among 360,000;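 note: plate controls were vehicle for no effect and reference inhibitor for full effect; nearly all actives have a fitted effect of over 55% in size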
Target sequence (P08659 whole entry, looked up): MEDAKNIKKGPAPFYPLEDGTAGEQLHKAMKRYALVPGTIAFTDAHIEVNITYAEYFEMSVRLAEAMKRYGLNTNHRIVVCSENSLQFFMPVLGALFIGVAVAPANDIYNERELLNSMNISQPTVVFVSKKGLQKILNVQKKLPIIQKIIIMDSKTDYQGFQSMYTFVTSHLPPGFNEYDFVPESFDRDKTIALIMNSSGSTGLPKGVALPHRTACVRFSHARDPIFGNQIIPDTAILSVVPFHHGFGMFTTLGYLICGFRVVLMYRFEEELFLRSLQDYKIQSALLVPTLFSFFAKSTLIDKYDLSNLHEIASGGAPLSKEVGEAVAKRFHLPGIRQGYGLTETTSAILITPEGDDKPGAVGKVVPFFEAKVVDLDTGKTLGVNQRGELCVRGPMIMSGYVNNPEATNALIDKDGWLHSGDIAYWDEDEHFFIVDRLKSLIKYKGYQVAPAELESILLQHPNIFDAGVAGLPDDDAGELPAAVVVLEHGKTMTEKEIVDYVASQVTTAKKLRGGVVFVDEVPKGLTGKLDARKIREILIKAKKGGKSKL
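Purified P. pyralis luciferase (10nM final) with 10uM D-luciferin and 10uM ATP (Km levels) in 50mM Tris acetate pH 7.5, 10mM Mg acetate, 0.01% Tween-20, 0.05% BSA; qHTS 6-point titration, ~60 µM downward; luminescence read.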
Rab9 prom act = activates the Rab9 promoter | hit rate 2.8% among 320,000 | Potency, µM (series often up to 9.22 µM), inactives show top-dose activation, negative = inhibition, actives largely listed as activators | Huh7 Rab9 promoter-luciferase reporter, luminescence, 24 h; note: % of control where 0% means no effect; nearly all actives have a fitted effect of over 60% in size
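Using Huh7 cells stably transfected with Rab9 promoter–luciferase, compounds were incubated 24 h at 37 °C, 5% CO2; luciferase luminescence was read 10 min after reagent addition.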
SMN2 splice enh = enhancers of SMN2 splice variant expression. HEK293 SMN2-luciferase splicing reporter, luminescence, 30-36 h. hit rate 2.8% among 210,000. Potency, µM (doses to about 46.1 µM), for inactives: at the highest dose activity change, positive = activation, usual class: activators. AID 1458; note: % of control where 0% means no effect; nearly all actives have a fitted effect of over 55% in size
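qHTS luciferase splicing reporter: luminescence rises when SMN2 exon 7 is included in transfected HEK293 cells. Compound exposure lasted 30-36 h at 37C, with 4.5 mM final sodium butyrate as control, followed by a ONE-Glo read.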
NPC1 prom act = activators of NPC1 promoter | hit rate 2.4% among 320,000 | AID 485313 | Potency, µM (top dose mostly 9.22 µM), inactives show at the highest dose activation, actives largely listed as activators | Huh7 NPC1 promoter luciferase reporter, 24 h; note: % of control where 0% means no effect; nearly all actives have a fitted effect of over 60% in size
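Compounds in DMSO were transferred onto Huh7 NPC1-luciferase reporter cells pre-incubated 2 h; after 24 h at 37 °C, Amplite reagent was dispensed and luminescence recorded 10 min later.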
Luc counter = Kinase-Glo luciferase inhibition (counter-screen); Potency, µM (titrated, usually from 38.3 µM), without a hit: top-dose activity change, negative = inhibition, most hits filed as inhibitors; Kinase-Glo luciferase, ATP luminescence, 8 min; hit rate 0.28% among 200,000; note: % is set by controls: 0 for no effect and ±100 for the full control effect; nearly all actives have a fitted effect of over 60% in size
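Compound is pinned into ATP-containing buffer (10 uM ATP, imidazole pH 7.2, 7 mM MgCl2). Kinase-Glo luciferase reagent is then added. Light output is recorded following an 8-min room-temperature incubation.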
The depositor's hits bear a star; ? = inconclusive; . = no result given; [ ] = remark or other dose. Calls come from the whole dose curve; as a rule, active = well fitted curve in the direction sought with a large enough effect; inconclusive = small, poorly fitted or top-dose-only effect, or another doubt; inactive = no such curve, though single readings can be large; an effect the other way counts as inactive or inconclusive. Potency is the fitted concentration of half-maximal effect.

SMILES	FLuc modulator	Rab9 prom act	SMN2 splice enh	NPC1 prom act	Luc counter
CCOC(=O)N1CCC2(CC1)OC(=O)C(C)=C2C(=O)NCc1cccc(OC)c1	4%	.	.	.	.
CCOc1ccc2nc(Cl)c(C3CC(c4ccc(C)cc4)=NN3C(=O)CCCC(=O)O)cc2c1 (configuration not stated)	-18%	.	7%	.	.
COc1cc(C(=O)Nc2ccc3c(c2)C(=O)c2ccccc2C3=O)cc(OC)c1OC	1%	-2%	5%[1.84 µM]	-4%	-1%
CS(=O)(=O)n1nc(-c2ccco2)nc1NCc1ccccc1Cl	-7%	.	23%	.	.
Cc1ccc(Nc2n[nH]c(C)c2[N+](=O)[O-])cc1	19µM*	3.5µM*	18µM*	2.8µM*	-1%
Cc1cc(Cl)ccc1NC(=O)CN1C(=O)COc2ccc(S(=O)(=O)Nc3ccccc3)cc21	-2%	.	.	.	.
CCSC1=C(C#N)C(c2ccc(C)s2)CC(=O)N1 (configuration not stated)	27µM*	5%	0%	3%	-11%
Cc1nc(NC(=O)c2cnccn2)ccc1Br	8.5µM*	2µM*	.	2.8µM*	.
N#C/C(=C\c1c(Oc2ccc(F)cc2)nc2ccccn2c1=O)c1nc2ccccc2s1	-17%	.	8%	.	.
CC(C)c1cc(C(=O)Nc2cccnc2)no1	-2%[2.3 µM]	2.8µM*	35µM*	4µM*	?
CC(C)c1ccc(NC(=S)NCc2cccs2)cc1	15µM*	20%	17%	24%	-2%
COc1c(Cl)cc(C(=O)Nc2ccccc2C(=O)O)cc1Cl	17µM*	18%	-3%	3%	2%
O=C(O)C(Sc1ccc(Cl)cc1)Sc1ccc(Cl)cc1	.	.	-9%[9.22 µM]	.	-11%[7.66 µM]
CC(=O)c1c(C)[nH]c(C2=NNC(=NC(C)(C)C)SC2)c1C	24µM*	1.6µM*	13µM*	1.8µM*	2%
Cc1ccc(-c2nc3ccc(NS(=O)(=O)c4ccccc4)cc3[nH]2)o1	12µM*	?	?	4µM*	-7%
CCOC(=O)c1c(C)oc2c1cc(NS(=O)(=O)c1ccc(C)cc1)c1ccccc12	?	.	0%	.	.
Cc1csc(=NC(=O)c2ccccc2)n1Cc1ccco1	?	17%	-26%	13%	6%
COc1ccc(OCC(=O)OCc2cc(=O)n3cc(C)sc3n2)cc1	-6%	.	.	.	.
CCCCOC(=O)/C(C#N)=C\c1ccc(-c2ccc(Cl)cc2)o1	?	.	-8%	.	.
NC(=S)NNC(=O)c1ccccc1Cl	0%	0%	.	-1%	.
CCOc1ccccc1/C=C(\C#N)C(N)=O	.	.	-7%[9.22 µM]	.	-1%[7.66 µM]
COc1ccccc1/C=N/NC(=O)c1ccccc1Cl	?	-5%	12%	-1%	-2%
Cc1ccc(-c2cc3nc(C)cc(NCc4ccco4)n3n2)cc1	2.4µM*	17%	13µM*	2.8µM*	-14%
COc1ccc(/C=C/C(=O)c2c(C)nc3ccccn23)cc1	7.6µM*	3.5µM*	5%	?	-4%
Cc1oc(-c2ccc(-c3ccccc3)cc2)nc1CN(C)C1CCOC1 (configuration not stated)	9.5µM*	?	.	?	-1%
SMILES	FLuc modulator	Rab9 prom act	SMN2 splice enh	NPC1 prom act	Luc counter
O=C(/C=C/c1ccc2c(c1)OCO2)Nc1cccnc1	2.4µM*	1.3µM*	13µM*	2.2µM*	-22%
COc1ccc(-n2nc(C(=O)N3CCN(c4cccc(C(F)(F)F)c4)CC3)c3c4ccccc4n(C)c3c2=O)cc1Cl	7%	.	15%	.	.
O=[N+]([O-])c1cccc(C(=Nc2ccccc2)NO)c1	0%	-3%	2%	1%	4%
COC(=O)C(C)Sc1ncnc2c1c(-c1ccccc1)cn2-c1ccc(F)cc1 (configuration not stated)	1%	.	5%	.	.
O=C(NCc1ccc(F)cc1)c1c2c(nc3ccccc13)CCC2	13µM*	?	5%	?	2%
CC(C)Oc1ccc(C(=O)Nc2nnc3n2CCS3)cc1	11µM*	.	.	.	.
Cc1ccccc1NC(=O)c1ccc2ccccc2c1	15µM*	?	.	?	.
Cc1cccc(C(=O)N2CCc3cc(-c4csc(NC(=O)CN5CCCC5)n4)ccc32)c1	?	-2%	.	-3%	.
CCc1noc(C)c1C(=O)Nc1nc2ccc(F)cc2s1	17µM*	?	.	?	.
Cn1ccc2cc(S(=O)(=O)N3CCN(C(=O)Nc4ccccc4F)CC3)ccc21	-4%	.	.	.	.
Cc1ccc(C(=O)c2oc3ccccc3c2N)cc1	17µM*	?	13µM*	?	2%
C=CCc1cccc(/C=N/NC(=O)c2ccccc2OC)c1O	13µM*	-3%	-102%	24%	3%
C/C(=C\C(=S)Nc1ccccc1)Nc1ccc2ccccc2c1	17µM*	14%	-2%	16%	0%
Cc1occc1C(=O)Nc1ccccc1C(=O)O	27µM*	16%	-3%	12%	-2%
Cc1ccccc1NC(=O)c1c(NC(=O)C(C)Oc2cccc(Cl)c2)sc2c1CCCC2 (configuration not stated)	-11%	.	-7%	.	.
CNC(=O)C1=C(C)Nc2nc3ccccc3n2C1c1ccc(F)cc1 (configuration not stated)	1%	12%	.	-3%	.
N#Cc1cc2c(nc1SCC(=O)O)CCCC2	-1%	-4%	24%	1%	-1%
O=[N+]([O-])/C=C\c1cc2ccccc2[nH]1	.	.	-19%[9.22 µM]	.	-5%[7.66 µM]
O=C(Nc1cccc(F)c1)N1CCC(c2ccccc2)CC1	?	29%	.	?	.
Cc1csc(NC(=O)CSc2nnc(-c3ccoc3C)o2)n1	-3%	?	11µM*	?	3%
COc1ccc(-c2noc(-c3ccccc3C(=O)Nc3cccc(OC)c3)n2)cc1	11µM*	-2%	-35%	5%	-5%
CNC(=O)c1c(NC(=O)C2=COCCO2)sc2c1CCC(C)C2 (configuration not stated)	2.7µM*	20%	.	-1%	.
Fc1cccc(/C=N/N=C/c2cccc(F)c2)c1	2.7µM*	?	13%	?	-5%
O=C(NC1CCCCC1)c1ccc(Cc2nc3ccccc3[nH]2)cc1	.	.	.	.	-1%
c1coc(-c2nnc(-c3ccc4c(c3)OCO4)o2)c1	6.7µM*	?	18µM*	2µM*	-19%
COc1ccc(OCCn2nnc3sc4c(c3c2=O)CCC(C(C)(C)C)C4)cc1 (configuration not stated)	5%	.	39%	.	.
CC(C)OCCCNC(=O)CCCn1c(SCC(N)=O)nc2c(sc3ccccc32)c1=O	-1%	.	12%	.	.
COc1ccc(/C(C)=N/Nc2nccnc2Cl)cc1	7.6µM*	1.8µM*	.	?	.
CCN(CC)S(=O)(=O)c1ccc(N2CCOCC2)c(NC(=O)COc2ccc(OC)cc2)c1	?	-5%	.	-8%	.
CC1CCCN(CCCNC(=O)Cn2ncc3c([nH]c4ccccc43)c2=O)C1 (configuration not stated)	-1%	.	.	.	.
